Each structure is given as a SMILES string. Where “and” joins values, the source holds several entries; their conditions need not be identical. Identical values can stand only once. Records with an inconclusive call do not appear. Some structures have more than one record in an assay (separate samples or runs), and their calls can disagree. Calls of active or inactive are those of the source. How the source made its calls: active means hit-call score of the fitted dose curve at least 0.9, where 1 is the maximum; inconclusive means response in the unintended direction; inactive means score below 0.9.

Among the data in PubChem BioAssay (EPA / NIEHS) are AC50 and outcome values, retold here.

The test system of experiment [1] is zebrafish Estrogen Receptor (ER2a), gene 317734. In words: ATG_zfER2a_XSP2: Attagene TRANS-FACTORIAL Multi-Species (XSP2) HepG2 Assay for zebrafish Estrogen Receptor (ER2a) (AID 2283818).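 Further: hits raise reporter mRNA so AC50 reflects activation of zebrafish ER2a.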 The method in brief:
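Multiplexed trans-reporter readout: RT-PCR then capillary electrophoresis of reporter transcripts after 24 h compound treatment. Human HepG2 carries transfected zebrafish ER2a-Gal4 chimera; 3 nM 6-alpha-fluorotestosterone plus 1.5 nM norgestrel present. Induction scored against DMSO.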

Experiment [2] deals with chicken Androgen Receptor (AR), gene 422165. Description: ATG_chAR_XSP2: Attagene TRANS-FACTORIAL Multi-Species (XSP2) HepG2 Assay for chicken Androgen Receptor (AR) (AID 2283819).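 Further: hits raise reporter mRNA above DMSO so potency is for activation.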 The method in brief: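 Readout is reporter mRNA induction via RT-PCR/capillary electrophoresis after 24 h chemical exposure, positive direction relative to DMSO. Transiently transfected HepG2 express chimeric chicken AR–GAL4; AR stimulated by 3 nM 6-alpha-fluorotestosterone and 1.5 nM norgestrel.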

Experiment [3] has as its system frog Estrogen Receptor (ER), gene 398734. Description: ATG_frER1_XSP2: Attagene TRANS-FACTORIAL Multi-Species (XSP2) HepG2 Assay for frog Estrogen Receptor (ER) (AID 2283821).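 Further: hits raise reporter mRNA above DMSO baseline so potency means agonist or activator.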 The method in brief:
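Gain-of-signal mRNA reporter assay, HepG2 human liver cells, 24 h dosing; transcripts read by fluorescent RT-PCR fragment analysis, DMSO as negative control.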

Experiment [4] has as its system zebrafish Estrogen Receptor (ER2b), gene 317733. Description: ATG_zfER2b_XSP2: Attagene TRANS-FACTORIAL Multi-Species (XSP2) HepG2 Assay for zebrafish Estrogen Receptor (ER2b) (AID 2283823).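 Further: fitted upward as reporter gain over DMSO so potency reflects activation.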 The procedure:
ATG_XSP2_multi-species_TRANS is a cell-based, multiplexed assay created by modifying the existing Attagene TRANS-FACTORIAL system to include a panel of nuclear receptors from some or all the following species: human (Homo sapiens), mouse (Mus musculus), frog (Xenopus laevis), zebrafish (Danio rerio), chicken (Gallus gallus), and turtle (Chrysemys picta). The ECOTOX-FACTORIAL format uses HepG2, a human liver cell line, with measurements taken at 24 hours after chemical dosing in a 24-well plate. Xsp2 included 3 nM 6-alpha-fluorotestosterone and 1.5 nM norgestrel to stimulate the androgen receptor.ATG_zfER2b_XSP2 is one of 29 assay components measured or calculated from the ATG_XSP2_multi-species_TRANS assay. It is designed to make measurements of mRNA induction, a form of inducible reporter, as detected with fluorescence intensity signals by Reverse transcription polymerase chain reaction (RT-PCR) and Capillary electrophoresis technology.The assay endpoint ATG_zfER2b_XSP2 was analyzed in the positive analysis fitting direction relative to DMSO as the negative control and baseline of activity. […] Furthermore, this assay endpoint can be referred to as a primary readout, because this assay has produced multiple assay endpoints where this one serves a reporter gene function. […]

For experiment [5], the system named is frog Androgen Receptor (AR), gene 399456. Description: ATG_frAR_XSP2: Attagene TRANS-FACTORIAL Multi-Species (XSP2) HepG2 Assay for frog Androgen Receptor (AR) (AID 2283824).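 Further: reporter mRNA from GAL4-UAS units driven by Xenopus AR-Gal4 chimera; actives raise reporter signal above DMSO so AC50 reflects agonist-like induction.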 The method in brief: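 Reporter transcript induction, read by RT-PCR with fluorescent capillary electrophoresis, in human liver HepG2 cells carrying an exogenous Xenopus AR-Gal4 fusion and GAL4-driven reporters; chemical exposure 24 hours, activity scored upward against DMSO controls.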

Experiment [6] concerns the target Estrogen receptor (Homo sapiens) (UniProt P03372). In words: ATG_hERa_XSP2: Attagene TRANS-FACTORIAL Multi-Species (XSP2) HepG2 Assay for human Estrogen Receptor (ERa) (AID 2283827). In outline: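 Trans-activation of exogenous human ERa-Gal4 chimera read in HepG2 as reporter transcript after 24 h exposure; medium included 3 nM 6-alpha-fluorotestosterone and 1.5 nM norgestrel. Quantified by RT-PCR with capillary electrophoresis, positive-direction fitting against DMSO.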

Experiment [7] relates to frog Estrogen Receptor (ER2), gene 100174814. In words: ATG_frER2_XSP2: Attagene TRANS-FACTORIAL Multi-Species (XSP2) HepG2 Assay for frog Estrogen Receptor (ER2) (AID 2283828). In outline: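 Induction of reporter mRNA, baseline set by DMSO, is the endpoint. The panel was run in transfected HepG2 cells over 24 h, with 3 nM 6-alpha-fluorotestosterone and 1.5 nM norgestrel present to stimulate androgen receptor.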

The target of experiment [8] is Peroxisome proliferator-activated receptor gamma (Homo sapiens) (UniProt P37231). Description: ATG_hPPARg_XSP2: Attagene TRANS-FACTORIAL Multi-Species (XSP2) HepG2 Assay for human Peroxisome Proliferator-activated Receptor gamma (PPARg) (AID 2283829).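 Further: actives raise reporter mRNA above DMSO so AC50 reflects PPARg activation.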 In outline:
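Multiplexed transactivation in transfected HepG2 liver cells. Gal4-chimeric receptor activity reported as induced reporter transcript after 24 h.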

Experiment [9] addresses mouse Peroxisome Proliferator-activated Receptor gamma (PPARg), Pparg (gene 19016) (UniProt P37238). Description: ATG_mPPARg_XSP2: Attagene TRANS-FACTORIAL Multi-Species (XSP2) HepG2 Assay for mouse Peroxisome Proliferator-activated Receptor gamma (PPARg) (AID 2283830).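 Further: hits are gains in reporter mRNA above DMSO so AC50 marks activation.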 In outline: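 Multiplexed TRANS reporter readout: after 24 h chemical exposure of transfected HepG2 cells (with 3 nM 6-alpha-fluorotestosterone, 1.5 nM norgestrel present), RNA reverse-transcribed, amplified, 6-FAM-labelled and resolved by capillary electrophoresis; mouse PPARg-Gal4 induction scored against DMSO.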

Experiment [10] is described as follows: ATG_M_19_XSP2: Attagene TRANS-FACTORIAL Multi-Species (XSP2) HepG2 Assay for M32 Transcription Factor (Internal Marker) (AID 2283822). The method in brief:
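Internal background marker in a multi-species nuclear receptor TRANS panel: transfected HepG2 cells exposed 24 h, with 3 nM 6-alpha-fluorotestosterone and 1.5 nM norgestrel present. Readout is RT-PCR of reporter transcripts resolved by capillary electrophoresis, gain-of-signal versus DMSO.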

Chain of mouse Peroxisome Proliferator-activated Receptor gamma (PPARg), Pparg (gene 19016) (P37238 whole entry, looked up, the tested form may be a part): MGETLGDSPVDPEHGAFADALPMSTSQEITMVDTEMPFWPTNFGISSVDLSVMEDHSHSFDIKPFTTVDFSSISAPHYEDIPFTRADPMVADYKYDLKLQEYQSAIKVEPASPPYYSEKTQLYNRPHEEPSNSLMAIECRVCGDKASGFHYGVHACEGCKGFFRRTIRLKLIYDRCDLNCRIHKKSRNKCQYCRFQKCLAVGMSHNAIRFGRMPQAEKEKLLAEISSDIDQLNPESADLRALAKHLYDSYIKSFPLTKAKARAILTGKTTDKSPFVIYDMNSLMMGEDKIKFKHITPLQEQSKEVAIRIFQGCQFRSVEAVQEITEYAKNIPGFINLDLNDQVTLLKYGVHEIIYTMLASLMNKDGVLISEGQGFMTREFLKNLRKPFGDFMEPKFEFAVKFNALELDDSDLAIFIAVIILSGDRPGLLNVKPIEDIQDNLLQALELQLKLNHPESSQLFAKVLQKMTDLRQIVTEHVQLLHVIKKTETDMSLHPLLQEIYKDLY
Chain of Peroxisome proliferator-activated receptor gamma (Homo sapiens) (P37231 whole entry, looked up, the tested form may be a part): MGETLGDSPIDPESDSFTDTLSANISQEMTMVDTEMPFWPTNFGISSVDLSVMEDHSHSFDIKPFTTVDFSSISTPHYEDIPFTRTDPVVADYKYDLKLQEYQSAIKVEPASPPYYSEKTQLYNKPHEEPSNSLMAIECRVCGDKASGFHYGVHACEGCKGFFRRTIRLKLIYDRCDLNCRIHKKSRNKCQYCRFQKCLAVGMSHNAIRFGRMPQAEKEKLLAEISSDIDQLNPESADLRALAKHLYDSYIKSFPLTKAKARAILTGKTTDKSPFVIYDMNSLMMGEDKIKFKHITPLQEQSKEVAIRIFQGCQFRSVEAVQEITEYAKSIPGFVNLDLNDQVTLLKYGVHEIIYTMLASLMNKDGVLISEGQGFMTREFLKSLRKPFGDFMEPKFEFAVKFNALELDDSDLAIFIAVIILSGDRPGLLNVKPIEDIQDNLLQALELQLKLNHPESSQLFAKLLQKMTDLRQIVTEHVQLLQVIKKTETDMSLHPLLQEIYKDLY
Chain of Estrogen receptor (Homo sapiens) (P03372 whole entry, looked up, the tested form may be a part): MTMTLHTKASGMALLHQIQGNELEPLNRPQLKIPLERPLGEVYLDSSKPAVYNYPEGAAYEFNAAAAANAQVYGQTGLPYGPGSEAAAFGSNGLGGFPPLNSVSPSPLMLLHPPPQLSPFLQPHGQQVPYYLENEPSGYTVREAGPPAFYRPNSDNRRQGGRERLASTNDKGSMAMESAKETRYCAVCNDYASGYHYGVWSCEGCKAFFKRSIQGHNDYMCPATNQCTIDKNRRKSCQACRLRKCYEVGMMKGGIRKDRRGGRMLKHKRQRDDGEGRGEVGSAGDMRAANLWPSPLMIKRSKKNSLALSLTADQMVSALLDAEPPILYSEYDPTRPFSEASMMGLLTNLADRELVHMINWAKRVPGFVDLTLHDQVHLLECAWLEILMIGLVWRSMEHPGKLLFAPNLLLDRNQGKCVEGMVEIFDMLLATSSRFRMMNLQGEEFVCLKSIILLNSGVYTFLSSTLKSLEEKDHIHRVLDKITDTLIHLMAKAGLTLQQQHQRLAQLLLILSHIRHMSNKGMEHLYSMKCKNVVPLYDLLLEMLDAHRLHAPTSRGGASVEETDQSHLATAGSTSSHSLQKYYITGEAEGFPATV

A word on the AC50: it is the concentration at which the activity in the assay is half-maximal. In the case of `O=C(c1ccc(O)cc1)c1ccc(O)cc1O`, the half-maximal activity concentration (AC50) in experiment [1] was 2.27 µM (active); in experiment [2], 10 µM (active); in experiment [3], 3.84 µM (active); in experiment [4], 3.62 µM (active); in experiment [6] it was 3.48 µM (active); in experiment [7], 2.54 µM (active). The outcome in experiment [5], in experiment [8] and in experiment [9] was inactive.

Regarding `COC(=O)c1c(C)cc(O)c(C)c1O`, the AC50 in experiment [1] was 7.57 µM (active) and 27.3 µM (active); in [3], 12.1 µM (active) and 17.5 µM (active); in [4], 39.7 µM (active) and 71.2 µM (active); in experiment [6] it was 10.5 µM (active) and 53.7 µM (active); in [7], 27.7 µM (active) and 27.2 µM (active); in experiment [8], 100 µM (active) and 66.6 µM (active). Moreover, the half-maximal activity concentration (AC50) in [9] was 64.5 µM (active). Besides, the molecule was called inactive in experiment [10] and in experiment [9].
